From PubChem
PP1 inh: counter-screen for PP5 inhibitors: inhibitors of human PP1-alpha; purified PP1alpha, OMFP fluorescence; actives 0.9% (n = 320,000); P62136; inhibition, % at 6.7 µM;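 active = inhibition above the mean inhibition of all tested compounds plus 3 SD, computed separately for each screening campaign, cut at about 15% in these data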
PP5 primary: blocks human protein phosphatase 5 activity; inhibition, % at 6.7 µM; purified PP5c, OMFP substrate fluorescence; P53041; actives 0.18% (n = 320,000);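 active = inhibition above the campaign's mean inhibition across all tested compounds plus 3 SD, cut at about 9.5% in these data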
proKLK7 act: activators of human kallikrein-7 zymogen. P49862. purified proKLK7, EDANS-DABCYL substrate fluorescence; 100% is mature enzyme control, 0% vehicle. activation, % at 7 µM. actives 0.9% (n = 370,000). AID 652039;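 active = activation above the mean of all tested compounds plus 3 SD, computed per campaign excluding outliers beyond control limits, cut at about 13% in these data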
PG9 Ab binder: PG9 antibody binding by small molecule | TR-FRET gp120-PG9 antibody binding | inhibition, % at 6.7 µM | actives 0.43% (n = 360,000) | AID 624416; in the data active = inhibition above about 8.5%
JMJD2C inh: blocks human GASC-1 demethylase activity. Q9H3R0. GST-JMJD2C(1-420) H3K9me3 demethylation, DELFIA europium. inhibition, % at 2.35 µM. actives 0.069% (n = 330,000);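 active = more than half of a compound's replicate wells show inhibition beyond 50%, single wells judged on their own value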;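 note: signal counts dimethyl H3K9 product captured on neutravidin plate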
Target sequence (Q9H3R0 1-420 limits assumed): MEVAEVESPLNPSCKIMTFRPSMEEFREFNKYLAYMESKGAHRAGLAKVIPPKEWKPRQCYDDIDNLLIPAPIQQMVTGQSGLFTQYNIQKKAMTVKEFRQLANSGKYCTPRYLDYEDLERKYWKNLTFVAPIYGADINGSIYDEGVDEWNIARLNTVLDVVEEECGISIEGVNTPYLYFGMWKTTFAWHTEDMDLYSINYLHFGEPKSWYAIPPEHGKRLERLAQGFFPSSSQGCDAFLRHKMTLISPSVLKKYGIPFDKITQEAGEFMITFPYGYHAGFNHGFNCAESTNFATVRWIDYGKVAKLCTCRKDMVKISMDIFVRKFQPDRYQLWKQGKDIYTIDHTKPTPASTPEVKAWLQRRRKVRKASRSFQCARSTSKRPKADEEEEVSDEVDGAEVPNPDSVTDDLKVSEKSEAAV
NR1D1 modulator: Rev-erb alpha (human) modulation | P20393 | Rev-erbα–FITC-DNA binding, fluorescence polarization, 90 min | activity, % at 10 µM | actives 0.79% (n = 370,000);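 active = activity above about 14%, limit read from the data; passing the limit was not always enough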
NR1D1 mod conf: confirmation of modulators of human Rev-erb alpha DNA binding | shares compounds with NR1D1 modulator | Rev-erb alpha FITC-DNA binding, fluorescence polarization, 90 min | activation, % at 25 µM | actives 61% (n = 3,000);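 active = activation at or above a set limit, or at least 3 SD above the negative control mean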
RORg DNA counter: RORgamma DNA-binding activity, dose-response counter-screen. shares compounds with NR1D1 modulator. purified RORgamma protein-FITC-DNA binding, fluorescence polarization. IC50, µM. actives 8% (n = 910);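 active = Compounds whose fitted half-maximal concentration for disrupting protein-DNA binding is below 10 micromolar; the record names Rev-erb in its text, so the target is in doubt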
Large screens that a line does not name were inactive (follow-up assays come after a bar, where shown). Compounds with a hit are over-represented: about 2.8% of the library has one in this group of screens.

CCN1/C(=C/c2ccc3cc(C)ccc3[n+]2CC)Sc2cc(C)c(C)cc21	NR1D1 modulator 20 (no result: PP1 inh, PP5 primary, JMJD2C inh) | NR1D1 mod conf 22
Cc1c(C(=O)NC2CCCCC2)sc2ncnc(N3CCN(c4ccccc4)CC3)c12	NR1D1 modulator 39 | NR1D1 mod conf inactive
COC(=O)c1ccc(N)cc1O	none
CC1(C)CC(=O)N(CC(=O)N2CCN(c3cccc(Cl)c3Cl)CC2)c2ccccc2S1(=O)=O	none (no result: PP1 inh, PP5 primary, PG9 Ab binder, JMJD2C inh)
COc1ccc(-c2c(C#N)c(SCC(=O)Nc3ccccc3)nc3c2CCCC3)cc1	NR1D1 modulator 45 | NR1D1 mod conf 29
O=C(O)c1cc2c(s1)-c1ccccc1CC2	none
COc1ccc(-c2cc(C(F)(F)F)c(C#N)c(SCC(=O)Nc3ccc(C)cc3)n2)cc1	NR1D1 modulator 83 | NR1D1 mod conf 32
Cc1cc(C)c(N=C2SCC(=O)N2Cc2ccco2)c(C)c1	NR1D1 modulator 43 | NR1D1 mod conf 37 | RORg DNA counter inactive
Cc1cc(Br)c2nc(-c3ccc(F)cc3)c(Cc3cccc(Cl)c3)n2c1	NR1D1 modulator 29 (no result: PP1 inh, PP5 primary, JMJD2C inh) | NR1D1 mod conf 13
Cc1cc(C)cc(C(=O)NC(=S)Nc2ccc(-c3cc4ccccc4oc3=O)cc2)c1	NR1D1 modulator 70.0 | NR1D1 mod conf 36.1
O=C(O)CN(CCN(CC(=O)O)CC(=O)O)CC(=O)O	NR1D1 modulator 49.7 (no result: PP1 inh, PP5 primary, proKLK7 act, PG9 Ab binder, JMJD2C inh) | NR1D1 mod conf inactive
COC(=O)[C@]12C[C@H](CC(=O)NCc3cccs3)C(=O)N(CCC3=CCCCC3)C1=C[C@H](C1CCCC1)O[C@@H]2C	none (no result: PP1 inh, PP5 primary, PG9 Ab binder, JMJD2C inh)
CC(C(=O)N(C)C)N1c2cccc3cccc(c23)S1(=O)=O (centres undefined)	none
C[N+]1(C)CCN(CC(O)(c2ccccc2)C2CCCCC2)CC1 (centres undefined)	none (no result: PP1 inh, PP5 primary, proKLK7 act, PG9 Ab binder, JMJD2C inh)
CN1C2=C(C#N)C(c3ccccc3)(C(F)(F)F)NC(=O)N2c2ccccc21 (centres undefined)	none
Cc1cccc(NC(=O)c2cc(NC(=O)c3ccccc3)ccc2N2CCCCC2)c1	NR1D1 modulator 33.7 | NR1D1 mod conf inactive
COC(=O)[C@]12C[C@H](CC(=O)NCc3cccc4ccccc34)C(=O)N(Cc3ccc(Cl)cc3Cl)C1=C[C@H](C(C)C)O[C@@H]2C1CC1	none (no result: PP1 inh, PP5 primary, PG9 Ab binder, JMJD2C inh)
Cc1ccc(NC(=S)/N=C(\N)Nc2nc(C)c3cc(C)c(C)cc3n2)cc1C	NR1D1 modulator 27.1 | NR1D1 mod conf inactive
N#Cc1cc2cc3c(cc2nc1SCC(=O)N1CCOCC1)OCO3	NR1D1 modulator 37 | NR1D1 mod conf inactive
Nn1c(SCC(=O)Nc2cc(C(F)(F)F)ccc2Cl)nnc1-c1n[nH]c2c1CCC2	none (no result: PP1 inh, PP5 primary, PG9 Ab binder, JMJD2C inh)
NNC(=O)c1cccn(Cc2cccc(C(F)(F)F)c2)c1=O	none
O=C(COc1ncnc2c(Cl)cc(Cl)cc12)NCCC1=CCCCC1	NR1D1 modulator 22 | NR1D1 mod conf inactive
CCN(CC)c1ccc(/C=C(\C#N)C(=O)c2ccc(Br)cc2)cc1	NR1D1 modulator 59 | NR1D1 mod conf 70 | RORg DNA counter inactive
C[C@@H]1CC2C3CCC4=CC(=O)C=C[C@]4(C)[C@@]3(F)[C@@H](O)C[C@]2(C)[C@@]1(O)C(=O)COP(=O)(O)O (some centres undefined)	none (no result: PP1 inh, PP5 primary, proKLK7 act, PG9 Ab binder, JMJD2C inh)
CCCCCCc1cc2cc(C(=O)Nc3ccccc3)c(=O)oc2cc1O	NR1D1 modulator 90.8 | NR1D1 mod conf 43.2 | RORg DNA counter 6.34
CCOC(=O)CSc1nc2cc3c(cc2cc1C#N)OCCO3	NR1D1 modulator 75 | NR1D1 mod conf 31 | RORg DNA counter 0.66
Brc1ccc2nc(-c3ccc(CN4CCC5(CC4)CNc4ccccc45)cc3)c(-c3ccccc3)nc2c1	none (no result: PP1 inh, PP5 primary, JMJD2C inh)
COc1ccccc1CN1CC(C(=O)NCc2nccn2C)CCC1=O (centres undefined)	NR1D1 modulator 20 | NR1D1 mod conf inactive
CCCCn1c(SCC(=O)Nc2cc(C)on2)nc2ccccc2c1=O	NR1D1 modulator 43 | NR1D1 mod conf inactive
O=C(Nc1ccccc1C(F)(F)F)c1cc(-c2ccco2)on1	none
COCC(=O)N[C@H]1C[C@@H]2O[C@H](CO)CC[C@@H]2O[C@@H]1CCc1ccc(-c2ccccc2)cc1	none (no result: PP1 inh, PP5 primary, PG9 Ab binder, JMJD2C inh)
CCCn1nc(C(=O)OCC(=O)Nc2ccc(C)cc2)c2ccccc2c1=O	none (no result: PP1 inh, PP5 primary)
